{
  "source": "PubChem BioAssay (NCATS)",
  "note": "Records with an inconclusive call do not appear. Unmarked numbers belong to inactive results. Calls come from the whole dose curve; as a rule, active = well fitted cell-killing curve with a large enough effect; inconclusive = small, poorly fitted or top-dose-only effect, or effect the other way; inactive = flat fitted curve, though single readings scatter. % is set by controls: 0 for no effect and ±100 for the full control effect.",
  "data": [
    {"tested_on": "CAOV3", "assay": "Primary qHTS to identify gynecologic anti-cancer compounds using libraries of approved drugs and bioactive compounds (AID 1345084); note: nearly all actives have a fitted effect of over 55% in size", "settings": "Gynecologic cancer cell panel viability, ATPlite luminescence, 48 h; series mostly up to 57.5 µM; activity change, negative = cytotoxicity: at the top concentration", "how_it_was_run": "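ATP-based viability (ATPlite), 1,000 cells/well, 16 h pre-incubation, 48 h compound at 37 C, 5% CO2, 15 min RT before read.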", "units": {"activity change, negative = cytotoxicity": "%"}, "values": [
      {"smiles": "COCCc1ccccn1", "activity change, negative = cytotoxicity": 3.38},
      {"smiles": "OC1(c2ccccc2)CCNCC1", "activity change, negative = cytotoxicity": -5.78},
      {"smiles": "O=C1NC(c2ccccc2)(c2ccccc2)C(=O)N1COP(=O)(O)O", "activity change, negative = cytotoxicity": 3.14},
      {"smiles": "COC(=O)c1cc(Cl)ccc1OC", "activity change, negative = cytotoxicity": 19.4},
      {"smiles": "COC(=O)CCCCC(CCSS/C(CCO)=C(\\C)N(C=O)Cc1cnc(C)nc1N)SC(C)=O", "note": "(stereo unspecified)", "activity change, negative = cytotoxicity": -2.88},
      {"smiles": "COc1ccc2nc(SCc3ncc(C)c(OC)c3C)[nH]c2c1", "activity change, negative = cytotoxicity": -7.68},
      {"smiles": "Cc1ccc(C(C)OC(=O)C2(C)CCC(C(=O)O)C2(C)C)cc1", "note": "(stereo unspecified)", "activity change, negative = cytotoxicity": 3.08},
      {"smiles": "CN(C)CCN1CCN(c2cccc(Cl)c2)C1=O", "activity change, negative = cytotoxicity": -0.162},
      {"smiles": "CCOC(=O)C(=O)CCCCCCl", "activity change, negative = cytotoxicity": -1.1},
      {"smiles": "CCOC(=O)Oc1ccc(CCNC(=O)[C@H](CCSC)NC(C)=O)cc1OC(=O)OCC", "activity change, negative = cytotoxicity": -5.1},
      {"smiles": "COC(=O)c1cc(Cl)c(NC(C)=O)cc1OC", "activity change, negative = cytotoxicity": 8.46},
      {"smiles": "CCN1CCN(c2cc(-c3ccc(F)cc3)c3c(n2)CCCCCC3)CC1", "activity change, negative = cytotoxicity": 5.41},
      {"smiles": "CCCc1ncc(C(=O)O)s1", "activity change, negative = cytotoxicity": -16.5},
      {"smiles": "Cc1coc2ccccc2c1=O", "activity change, negative = cytotoxicity": -8.74},
      {"smiles": "O=C1CC2(CCCC2)CC(=O)N1", "activity change, negative = cytotoxicity": 20.1},
      {"smiles": "COC(=O)/C=C\\C(=O)OC", "activity change, negative = cytotoxicity": 19.3},
      {"smiles": "C#CC(C)(CC)OC(=O)c1ccccc1C(=O)O", "note": "(stereo unspecified)", "activity change, negative = cytotoxicity": 0.393},
      {"smiles": "O=C(O)Cn1c(=O)n(Cc2ccc(Br)cc2F)c(=O)c2ccc(Cl)cc21", "activity change, negative = cytotoxicity": 15.6},
      {"smiles": "CN1CCN(N)CC1", "activity change, negative = cytotoxicity": 5.75},
      {"smiles": "CC(CC(C#N)(c1ccccc1)C(C)C)N(C)C", "note": "(stereo unspecified)", "activity change, negative = cytotoxicity": 2.41},
      {"smiles": "CCOC(=O)CN1CCCC1=O", "activity change, negative = cytotoxicity": 2.91},
      {"smiles": "CC(C)(C)NCC(O)COc1ccccc1OCC1CCCO1", "note": "(stereo unspecified)", "activity change, negative = cytotoxicity": -0.752},
      {"smiles": "CCN(CC)CC(=O)Oc1ccc(NC(C)=O)cc1", "activity change, negative = cytotoxicity": 0.115},
      {"smiles": "COC(=O)/C=C(/C)N", "activity change, negative = cytotoxicity": 8.65},
      {"smiles": "C#Cc1ccc(-c2ccccc2F)cc1", "activity change, negative = cytotoxicity": -2.9},
      {"smiles": "NS(=O)(=O)c1cc(C(=O)NN2C[C@H]3[C@H]4CCC(C4)[C@H]3C2)ccc1Cl", "activity change, negative = cytotoxicity": 11.3},
      {"smiles": "Cc1[nH]cnc1-c1ccc(Cl)cc1", "activity change, negative = cytotoxicity": 11.9},
      {"smiles": "c1ccc2c(c1)CCc1ccccc1N2", "activity change, negative = cytotoxicity": -2.97},
      {"smiles": "COC(=O)c1cc(S(N)(=O)=O)ccc1OC", "activity change, negative = cytotoxicity": 3.35},
      {"smiles": "CCOc1ccccc1OCC1CNCCO1", "note": "(stereo unspecified)", "activity change, negative = cytotoxicity": 6.1},
      {"smiles": "O=C(C1CCCCC1)N1CC(=O)N2CCCc3ccccc3C2C1", "note": "(stereo unspecified)", "activity change, negative = cytotoxicity": 27.1},
      {"smiles": "CCn1ccc(NS(=O)(=O)c2ccc(N)cc2)nc1=O", "activity change, negative = cytotoxicity": 5.9},
      {"smiles": "CSCC[C@H](NC(=O)[C@H](Cc1c[nH]c2ccccc12)NC(=O)CCNC(=O)OC(C)(C)C)C(=O)N[C@@H](CC(=O)O)C(=O)N[C@@H](Cc1ccccc1)C(N)=O", "activity change, negative = cytotoxicity": 11},
      {"smiles": "O=C(O)C(=O)Nc1cccc(-c2nn[nH]n2)c1", "activity change, negative = cytotoxicity": -2.62},
      {"smiles": "COc1ccc(CCC(C)=O)cc1", "activity change, negative = cytotoxicity": 0},
      {"smiles": "COc1cc(S(N)(=O)=O)cc(C(=O)O)c1OC", "activity change, negative = cytotoxicity": 12}
    ]}
  ]
}
